Laboratory results taken from the supplement of paper PMC8728848.
This excerpt belongs to a sample that is enriched for the strongest signals.

Legend:
Test in all cases: glycan array binding signal (z-score within array); higher = stronger binding
Details in all cases: glycan notation: IUPAC condensed, linker removed
[1] = molecular target: GlcNAc(b1-3)Gal(b1-4)GlcNAc(b1-2)Man(a1-3)[GlcNAc(b1-3)Gal(b1-4)GlcNAc(b1-2)Man(a1-6)]Man(b1-4)GlcNAc(b1-4)[Fuc(a1-6)]GlcNAc
Summary of the method: (§1)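 From the Consortium for Functional Glycomics database, 3228 arrays were curated, keeping only those whose protein sequence was available. Binding is given as a within-array Z-score averaged across arrays sharing a protein sequence and across linkers. Negative Z-scores can be read as non-binding.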

[2] = molecular target: GlcNAc(b1-3)Gal(b1-4)GlcNAc(b1-3)[GlcNAc(b1-3)Gal(b1-4)GlcNAc(b1-3)]GalNAc
Summary of the method: as §1

[3] = molecular target: GlcNAc(b1-3)Man
Summary of the method: as §1

[4] = molecular target: GlcNAc(b1-4)GlcNAc(b1-4)GlcNAc(b1-4)GlcNAc(b1-4)GlcNAc
Summary of the method: as §1

[5] = molecular target: Man(a1-2)Man(a1-2)Man(a1-3)Man
Summary of the method: as §1

[6] = molecular target: Neu5Ac(a2-3)Gal(b1-3)GalNAc
Summary of the method: as §1

[7] = molecular target: Neu5Ac(a2-3)Gal(b1-4)Glc
Summary of the method: as §1

[8] = molecular target: Neu5Ac(a2-3)Gal(b1-4)GlcNAc(b1-3)Gal(b1-3)GlcNAc
Summary of the method: as §1

[9] = molecular target: Neu5Ac(a2-3)Gal(b1-4)GlcNAc(b1-3)Gal(b1-4)GlcNAc(b1-3)GalNAc
Summary of the method: as §1

[10] = molecular target: Neu5Ac(a2-3)Gal(b1-4)[Fuc(a1-3)]GlcNAc(b1-3)GalNAc
Summary of the method: as §1

[11] = molecular target: Neu5Ac(a2-3)GalNAc
Summary of the method: as §1

[12] = molecular target: Neu5Ac(a2-6)GalNAc
Summary of the method: as §1

[13] = molecular target: Neu5Ac(a2-8)Neu5Ac(a2-3)[Gal(b1-3)GalNAc(b1-4)]Gal(b1-4)Glc
Summary of the method: as §1

[14] = molecular target: Neu5Ac(a2-8)Neu5Gc(a2-3)Gal(b1-4)GlcNAc
Summary of the method: as §1

[15] = molecular target: Neu5Gc(a2-3)Gal(b1-3)[Fuc(a1-4)]GlcNAc
Summary of the method: as §1

B1: SP15308A-bot-339-19-339 (Bacteroides ovatus) (protein)
chain: ACNNEWEDEQYEQYISFKSPIPAGGEGVTDIYVRYKEDGKVTYRLPIVVSGSTTNTLDREVHIAVDKDTLETLNIERFSIHRPGLWYTALEEDKYDFPKTVHISAGSSVEQLNIDFNLQGIDMLEKWVLPLTIVDDPSYNYKSHPRKNYAKALLRVIPFNNYSGSYTSSAMKVYTYINGKPDTNARTANKRTGYVINDNTVFFYAGLISEDLDKEVREKYKINVHFNEDGTLHMEQGDPTNKMKFELIGTPTYSKTSVMDATRPYLERRYVQIMFEYDFEDFSYGGNGVDVIPIKYKVEGSMTLQRNINTQIPDEDQQIEW
glycan array binding signal (z-score) [1]: 0.083
glycan array binding signal (z-score) [2]: 0.148
glycan array binding signal (z-score) [3]: -0.188
glycan array binding signal (z-score) [4]: -0.452
glycan array binding signal (z-score) [5]: -0.468
glycan array binding signal (z-score) [6]: 1.94
glycan array binding signal (z-score) [7]: 0.997
glycan array binding signal (z-score) [8]: 0.117
glycan array binding signal (z-score) [9]: -0.51
glycan array binding signal (z-score) [10]: 1.76
glycan array binding signal (z-score) [11]: 0.234
glycan array binding signal (z-score) [12]: -0.36
glycan array binding signal (z-score) [13]: -0.083
glycan array binding signal (z-score) [14]: -0.21
glycan array binding signal (z-score) [15]: -0.412
